# NS1 function inh: blocks influenza NS1 protein function; AID 2326; Potency, µM (highest dose often 46.1 µM), for the others: at the top dose activity, positive = more growth; actives 0.4% (n = 270,000); calls by dose curve; note: potency is the fitted concentration of half-maximal effect; actives are rising curves; nearly all actives have a fitted effect of over 50% in size
#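 Read-out: OD600 growth recovery of NS1-expressing budding yeast. Cells grown overnight at 30C in -URA glucose medium, washed, resuspended and diluted 1:100 in 2% galactose assay medium, pH 6.0. Same strain lacking NS1 served as positive control.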
# FBPA Giardia inh: Giardia lamblia aldolase inhibition | A8B2U2 | purified Giardia FBPA | Potency, µM (highest dose often 59.6 µM), inactives show at the highest dose activity, negative = inhibition, most hits filed as inhibitors | actives 0.71% (n = 290,000); note: potency is the fitted concentration of half-maximal effect; % is set by controls: 0 for no effect and ±100 for the full control effect; nearly all actives have a fitted effect of over 55% in size
# Target sequence (A8B2U2 whole entry, looked up): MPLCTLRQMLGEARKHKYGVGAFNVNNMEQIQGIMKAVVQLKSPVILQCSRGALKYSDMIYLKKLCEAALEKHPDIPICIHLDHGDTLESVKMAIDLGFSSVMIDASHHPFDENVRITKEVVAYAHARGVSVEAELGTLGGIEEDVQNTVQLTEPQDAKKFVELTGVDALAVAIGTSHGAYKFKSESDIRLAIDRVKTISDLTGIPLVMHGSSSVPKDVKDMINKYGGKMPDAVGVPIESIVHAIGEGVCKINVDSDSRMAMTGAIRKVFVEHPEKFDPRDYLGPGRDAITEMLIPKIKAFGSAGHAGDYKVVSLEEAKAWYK
#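 Giardia FBPA (40 nM reagent) was preincubated 10 min at RT with compound (up to 57.5 uM final), then substrate plus GAPDH/TPI/NAD/arsenate coupling system with diaphorase/resazurin was added; resorufin fluorescence (525/598 nm) was read after 20 min.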
# Pf growth 48h: inhibits P. falciparum growth in the first generation, 48 h; P. falciparum luciferase growth in erythrocytes, 48 h; Potency, µM (doses to about 28.7 µM), for inactives: top-dose activity change, negative = inhibition, usual class: inhibitors; actives 5.9% (n = 310,000); AID 504832; note: potency is the fitted concentration of half-maximal effect; % is set by controls: 0 for no effect and ±100 for the full control effect
#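 Luminescence readout; reporter = integrated firefly luciferase in P. falciparum. RBC culture at 2% hematocrit, 0.1% parasitemia final, 37 C/5% CO2; decreased signal taken as growth inhibition.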
# Pf growth 96h: P. falciparum growth inhibition at 96 hours | P. falciparum luciferase reporter growth, 96 h | Potency, µM (series often up to 28.7 µM), for the others: at the top dose activity change, negative = inhibition, actives largely listed as inhibitors | actives 6.9% (n = 320,000) | AID 504834; note: potency is the fitted concentration of half-maximal effect; % is set by controls: 0 for no effect and ±100 for the full control effect
#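 P. falciparum expressing integrated firefly luciferase, in erythrocytes at 2% hematocrit, 0.05% parasitemia, incubated with compounds 96 h at 37 C, 5% CO2. Growth inhibition read as loss of luminescence; two-generation exposure targets delayed-death apicoplast inhibitors.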
# Shiga inhibitor: inhibitors of Shiga toxin in Vero cells. inhibition, % at 38.7 µM. actives 9.2% (n = 290,000). Vero cells, Shiga toxin protein synthesis inhibition reporter. AID 2315; in the data active = inhibition mostly above about 28%, no sharp cut-off; inactive = mostly below about 43%; note: 0% is about no effect
# CHX counter: counter-screen for Shiga toxin inhibitors: cycloheximide protein synthesis inhibition. max response, %. cell reporter, cycloheximide protein synthesis inhibition counterscreen. actives 12% (n = 300,000); in the data active = max response mostly above about 13%, no sharp cut-off; inactive = mostly below about 14%; note: read at 38.3 µM for the half of the compounds with a filed dose; 0% is about no effect
# * hit, by the source's call; ? = inconclusive; / = not tested or not shown; + = active, no number; [ ] = another dose, or the depositor's remark. In the library only some 21% were active in any assay of this set; here they are far more common. Unless noted, calls come from the whole dose curve; as a rule, active = well fitted curve in the direction sought with a large enough effect; inconclusive = small, poorly fitted or top-dose-only effect, or another doubt; inactive = no such curve, though single readings can be large; an effect the other way counts as inactive or inconclusive.
SMILES,NS1 function inh,FBPA Giardia inh,Pf growth 48h,Pf growth 96h,Shiga inhibitor,CHX counter
Cc1ccnc(NC(=S)NC(=O)c2ccco2)c1,6%,?,106%,187%,96*,40*
CCOc1ccc(OCCC(=O)N2CCN(S(=O)(=O)c3ccc(OCC)cc3)CC2)cc1,-1%,9%,?,?,-18,-1
CN(Cc1cccc(F)c1)C(=O)c1cccc(S(=O)(=O)N2CCN(Cc3ccccc3)CC2)c1,-34%,/,-5%,6%,-5,-3
Fc1ccc(-c2nc3cnccn3c2NC2CCCC2)cc1,-2%,2%,-22%,18%,-2,-4
CC(=O)NCCn1c(C)cc2ccccc21,-41%,-5%,26%,5%,-9,-1
N/C(=N\OC(=O)C12CC3CC(CC(C3)C1)C2)c1ccccc1,-16%,6%,?,68%,21,4
CCOc1ccc(CNC(=O)c2ccc(Sc3ccc(C)cc3)c(NC(C)=O)c2)cc1,11%,2%,2%,34%,1,-3
COc1ccc(C(CNC(=O)c2cc(S(=O)(=O)N3CCCC3)ccc2Cl)N2CCCC2)cc1 (stereo unspecified),/,/,?,9.3µM*,/,/
S=C(/N=c1/sccn1Cc1ccccc1)NC1CC1,-37%,-1%,?,12µM*,29,0
O=C(c1cccs1)N1CCN(c2nc3ccccc3s2)CC1,-1%,7%,5%,53%,-7,1
CC[C@@]12C(=O)N(c3cccc(F)c3)C(=O)N1[C@H](c1ccc(Br)cc1)[C@@H]1C(=O)N(C(C)(C)C)C(=O)[C@@H]12,/,/,-98%,?,/,/
CCS(=O)(=O)C1=NSC2=NC(=O)/C(=C\c3ccc(OC(=O)c4ccco4)c(OC)c3)C(=N)N21,21%,/,10%,22%,7,10
COc1cc(C(=O)NCCSc2ccc(F)cc2)cc(OC)c1OC,-3%,1%,-14%,?,19,9
CN1CCN(c2ncc3ncc(=O)n(CCc4ccccc4)c3n2)CC1,/,1%,/,/,/,/
Cc1ccc(Oc2ncccc2C(=O)NC2CCSC2=O)cc1 (stereo unspecified),17%,2%,38%,31%[1.15 µM],-17,6
O=C(Nc1ccc(Cl)cn1)Nc1ccc(Cl)cn1,/,-1%,49%,?,27,-1
CC(=O)Nc1cc(C(=O)N2CCC3(CC2)OCCO3)ccc1S(=O)(=O)c1ccc(C)cc1,-3%,0%,14%,18%,-7,-2
Cc1ccc(-c2cc([C@H]3[C@H]4C=CC[C@@H](C)[C@@H]4C(=O)N3Cc3ccccc3)ccc2F)cc1,12%,3%,10µM*,?,18,2
CCN(CC)C(=O)COC(=O)c1ccc(C)c(NC(=O)c2ccco2)c1,/,1%,43%,50%,21,6
Cc1cccc(/C=N/NC(=O)c2cccc(Cl)c2)n1,-5%,-19%,0%,-5%,46,16*
COc1cn(-c2ccccc2)nc1C(=O)NCc1ccccc1,-34%,-6%,-16%,-10%,14,7
CC(C)CCn1nnnc1CN1CCN(C(c2ccccc2)c2ccccc2)CC1,/,-5%,6.6µM*,-44%,-8,2
C[C@@H]1OC(OC2CC[C@@]3(C)C(CC[C@@]4(C)C3CC=C3C5CC(C)(C)CC[C@]5(C(=O)OC5OCC(O)[C@@H](O)[C@@H]5OC5O[C@@H](C)[C@H](O[C@H]6OC(CO)C(O)C(O)C6O)C(O)C5O)C(O)C[C@@]34C)C2(C)C)C(O)C(O)[C@H]1OC1OCC(O)C(O)[C@H]1O (stereo partly specified),/,-9%,/,/,/,/
OC[C@@H](O)CN1CCN(c2ccccc2)CC1,/,5%[21.7 µM],/,/,/,/
COc1cc(NC2c3ccccc3C(=O)N2c2ccc(C)cn2)cc(OC)c1OC (stereo unspecified),-4%,?,?,13%,118*,48*
SMILES,NS1 function inh,FBPA Giardia inh,Pf growth 48h,Pf growth 96h,Shiga inhibitor,CHX counter
COc1ccc(-c2csc(Nc3ccccc3)[n+]2CC(O)c2ccc([N+](=O)[O-])cc2)cc1 (stereo unspecified),6%,-25%,1.3µM*,1.5µM*,32,18*
COc1ccccc1NC(=O)CC1Nc2ccccc2NC1=O (stereo unspecified),16%,-12%,3.7µM*,/,19,4
COc1ccc2c(c1)Cc1sc(NC(=O)c3cccs3)nc1-2,-8%[9.22 µM],?,5.9µM*,-10%,149*,74*
CC(C)(C)C(=O)N(Cc1nc2ccccc2c(=O)[nH]1)Cc1cccs1,11%,-2%,-16%,12µM*,-13,-6
CN(NC1OC(=O)c2ccccc21)c1ccccc1[N+](=O)[O-] (stereo unspecified),1%,21%,-8%,7%,10,10
O=C(Cc1ccc(Cl)cc1)c1ccc(O)cc1,-4%,9%,74%,206%,110*,48*
NC(=O)COc1ccc(-c2noc(COc3ccccc3[N+](=O)[O-])n2)cc1,/,3%,19%,14%,11,24
NNC(=O)c1nn(-c2ccc(Cl)cc2)cc1O,11%,-2%,9.3µM*,?,7,-3
NS(=O)(=O)c1ccc(CCNS(=O)(=O)c2ccc3c(c2)NC(=O)CO3)cc1,6%,/,24%,-2%,-7,-7
NS(=O)(=O)c1ccc(NC(=O)N2c3ccccc3Sc3ccccc32)cc1,2%,14%,?,2.3µM*,-10,-2
CCOC(=O)CN(C(=O)COc1nc(C)cc(C)c1C#N)c1cccc(Cl)c1,4%,0%,?,?,4,-3
O=C(c1ccc(N2CCCC2)c([N+](=O)[O-])c1)N1CCN(S(=O)(=O)c2ccccc2)CC1,/,/,10µM*,?,/,/
Cc1cc(C)cc(-n2ccn(CC(=O)NCCc3ccccc3)c(=O)c2=O)c1,1%,-4%,-1%,1%,-6,11
COc1ccc(-c2cn3nc4c(nc3n2)CCCC4)cc1,0%,-21%,/,52%,48*,26*
CC(=O)c1ccc(N2CCN(S(=O)(=O)c3ccc4c(c3)NC(=O)CC(=O)N4)CC2)cc1,-12%,/,27%,?,55*,24*
COc1cc2c(cc1NC(=O)CSc1ccccn1)oc1ccccc12,4%,-2%,19%,?,25,15
O=C1N(Cc2ccccc2)c2ccc(Cl)cc2C12OCCO2,-14%,-3%,?,?,-4,5
Oc1ccc(Cl)cc1CNCc1ccc(Cl)cc1,/,/,3.7µM*,5.9µM*,/,/
O=C(Nc1ccc2ccccc2c1)c1onc2c1CCCC2,-8%,-5%,-13%,0%,64*,28*
O=C(/C=C/Nc1ccccc1O)c1ccco1,-75%,-7%,71%,15%,63*,38*
OCCCCNCc1ccc(OCc2ccc(Cl)cc2)cc1,-15%,1%,?,15µM*,29,-2
O=C(NNC(=O)c1sc2ccccc2c1Cl)Nc1ccc(Cl)cc1,19%,6%,7%,6%,2,7

# Source: PubChem
